High-throughput results as filed in PubChem.
An excerpt weighted towards active compounds, which were near 6.5% of everything screened.
FMDV antiviral: antivirals against foot and mouth disease virus. FMDV antiviral cell-based qHTS. Potency, µM (titrated, usually from 57.9 µM), for the others: at the top dose activity change, negative = inhibition, most hits filed as inhibitors. 1.2% of 410,000 active. AID 1159524; calls by dose curve; tested in HEK293T cells; note: read-out not given here; potency is the fitted concentration of half-maximal effect; nearly all actives have a fitted effect of over 45% in size
Lassa entry inh: Lassa virus entry inhibition; Lassa virus pseudotype entry inhibition, cell reporter; Potency, µM (highest dose often 37.9 µM), inactives show at the top dose activity change, negative = inhibition, most hits filed as inhibitors; 1.2% of 300,000 active; AID 540256; calls by dose curve; tested in HEK293 cells; note: potency is the fitted concentration of half-maximal effect; nearly all actives have a fitted effect of over 50% in size
HCMV inh: blocks human cytomegalovirus replication; 4.5% of 410,000 active; activity change, negative = inhibition, % at 57.5 µM; HFF cells, HCMV-luciferase reporter, 72 h; hits give low values; in the data active = activity change below about -60%; inconclusive = no clear call, values can overlap the other calls; inactive = above about -39%
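Two-dose cell screen: HFF monolayers treated with compounds and infected with luciferase-expressing HCMV at 1 PFU/cell, 72 h at 37C, then lysed for luciferase measurement.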
VACV mCherry inh: vaccinia inhibition (mCherry reporter); Vaccinia virus mCherry reporter infection, fluorescence; Potency, µM (series often up to 36.5 µM), inactives show top-dose activity change, negative = inhibition, actives largely listed as inhibitors; 0.63% of 310,000 active; AID 720579; calls by dose curve; tested in A549 cells; note: potency is the fitted concentration of half-maximal effect; nearly all actives have a fitted effect of over 35% in size
MARV entry inh: inhibitors of Marburg virus binding or cell entry | Marburg virus pseudotyped entry inhibition, cell reporter | Potency, µM (doses to about 37.8 µM), inactives show at the top dose activity change, negative = inhibition, most hits filed as inhibitors | 1.8% of 300,000 active | AID 540276; calls by dose curve; tested in HEK293 cells; note: potency is the fitted concentration of half-maximal effect
Vaccinia Venus: vaccinia inhibition (Venus reporter). Potency, µM (doses to about 36.5 µM), without a hit: at the top dose activity change, negative = inhibition, usual class: inhibitors. Vaccinia virus Venus reporter expression, fluorescence. 0.46% of 330,000 active; calls by dose curve; tested in A549 cells; note: potency is the fitted concentration of half-maximal effect; nearly all actives have a fitted effect of over 30% in size
* = called active by the depositor; ! = a repeat was not active; [ ] = dose if it differs, or a comment. % is set by controls: 0 for no effect and ±100 for the full control effect.

For O=C(N/N=C/c1ccccc1Cl)c1n[nH]c2c1CCCC2 the results were FMDV antiviral inconclusive, Lassa entry inh inconclusive, HCMV inh inconclusive and MARV entry inh 1.3µM*.
Screening c1ccc(-c2ccc(CNC3CC3)cc2)cc1 returned FMDV antiviral 1%, Lassa entry inh inconclusive, HCMV inh -80*, VACV mCherry inh -17%, MARV entry inh 13%[46.1 µM] and Vaccinia Venus -12%.
`COc1ccc(/C=C2\SC(=O)N(CCC(=O)N3CCCCC3CCO)C2=O)cc1` (stereo not given) gave FMDV antiviral -14%, Lassa entry inh 0%[46.1 µM], HCMV inh -7, VACV mCherry inh -3%, MARV entry inh 0%[46.1 µM] and Vaccinia Venus -13%.
Screening COc1ccc(OC)c(NC(=O)C2=C(C)C(=O)OC23CCCCCC3)c1 returned FMDV antiviral -19%, Lassa entry inh 6%[46.1 µM], HCMV inh -19, VACV mCherry inh -11% and Vaccinia Venus -4%.
Screening O=C(O)C1NCCN(C(=O)c2ccc3c(ccc4ccccc43)c2)C1C(=O)O (stereo not given) returned FMDV antiviral -12%.
For CCCCCCCC1=Cc2ccccc2C(C(C(C)=O)C(=O)OC)N1C(=O)OC (stereo not given) the results were MARV entry inh -5%[14.2 µM].
CCS(=O)(=O)N1CC2(C1)CN(S(=O)(=O)c1cccc(OC)c1)[C@@H](CO)c1[nH]c3cc(OC)ccc3c12 was read as HCMV inh -4.
For Cc1ccc(NC(=S)N/N=C/c2ccc([N+](=O)[O-])s2)cc1 the results were FMDV antiviral inconclusive, Lassa entry inh 18µM*, HCMV inh -74*, VACV mCherry inh 10µM*, MARV entry inh inconclusive and Vaccinia Venus inconclusive.
`CCCC1=Nc2cc(C(=O)NCCc3ccc(OCC)cc3)ccc2Sc2ccccc21` gave FMDV antiviral inconclusive, Lassa entry inh inconclusive, HCMV inh inconclusive, VACV mCherry inh inconclusive, MARV entry inh -5%[46.1 µM] and Vaccinia Venus inconclusive.
Nc1cc(N)[nH]c(=S)n1 was read as VACV mCherry inh 29% and Vaccinia Venus -13%.
For Cc1ccc(C(OCCN(C)C)c2cccc(C(F)(F)F)c2)cc1 (stereo not given) the results were FMDV antiviral -29%, Lassa entry inh inconclusive, HCMV inh inconclusive, VACV mCherry inh -8%, MARV entry inh 21µM* and Vaccinia Venus -15%.
Screening Fc1cccc(F)c1-n1c(CN2CCOCC2)csc1=S returned FMDV antiviral -21%, HCMV inh 2, VACV mCherry inh inactive and Vaccinia Venus -9%.
For CCc1ccc(-n2c(=O)c3sc4ccccc4c3n(Cc3cccc(F)c3)c2=O)cc1 the results were FMDV antiviral -4%, Lassa entry inh 13%[46.1 µM], HCMV inh 4, VACV mCherry inh -4%, MARV entry inh 12%[46.1 µM] and Vaccinia Venus 3%.
`CC1=C(Nc2ccc(C(=O)O)cc2)C(=O)c2ccccc2C1=O` gave FMDV antiviral 9% and HCMV inh 76.
CC(C)C(C)NC(=O)COc1ccc(-c2ccccc2)cc1 (stereo not given) was read as FMDV antiviral -8%, Lassa entry inh -9%, HCMV inh -20, VACV mCherry inh -14%, MARV entry inh -14%[46.1 µM] and Vaccinia Venus -11%.
For CCOC(=O)c1cc2c(=O)n3ccccc3nc2n(CCOC)c1=NC(=O)c1c(-c2c(F)cccc2Cl)noc1C the results were FMDV antiviral -4%, Lassa entry inh inconclusive, HCMV inh -61*!, VACV mCherry inh -3%, MARV entry inh inconclusive and Vaccinia Venus 1%.
`O=C1N[C@@H](Cc2ccccc2)COC(=O)[C@@H](Cc2ccc(F)cc2)C/C=C\C[C@@H]1CC(=O)N(CCO)Cc1ccccc1` gave FMDV antiviral inconclusive, HCMV inh -96*, VACV mCherry inh inconclusive and Vaccinia Venus 13µM*.
Screening COc1ccc(NC(=O)C2Cc3c(-c4ccco4)ccnc3O2)cc1OC (stereo not given) returned FMDV antiviral inconclusive, HCMV inh -73*, VACV mCherry inh inconclusive and Vaccinia Venus -28%.
Screening CCOC(=O)c1c(NC(=O)CSc2c[nH]c3ccccc23)sc2c1CCC2 returned FMDV antiviral -6%, Lassa entry inh inconclusive, HCMV inh 58, VACV mCherry inh inconclusive, MARV entry inh inconclusive and Vaccinia Venus -27%.
`COc1ccc(-c2cc(C(F)(F)F)nc(S(=O)(=O)CCCC(=O)Nc3ccccc3C(F)(F)F)n2)cc1OC` gave FMDV antiviral 22µM*, Lassa entry inh 0%[46.1 µM], HCMV inh -100*, VACV mCherry inh -18%, MARV entry inh -19%[46.1 µM] and Vaccinia Venus -16%.
For COc1ccc2nc3cc(Cl)ccc3c(Nc3ccc(O)c(CN4CCN(C)CC4)c3)c2c1 the results were FMDV antiviral 1%, Lassa entry inh inconclusive, HCMV inh 17, VACV mCherry inh inconclusive, MARV entry inh 4.5µM* and Vaccinia Venus inconclusive.
Screening O=C(Nc1ccc(SC(F)F)cc1)c1ccc2c(=O)n3c(nc2c1)CCC3 returned FMDV antiviral inconclusive and HCMV inh -70*.
N#CC1=C(N)Oc2cc(N)ccc2C1c1cccc(Br)c1 (stereo not given) was read as FMDV antiviral -15% and HCMV inh -75*.
Screening CC(NC(=O)C1CCC(C(C)(C)C)CC1)C(c1ccccc1)N1CCOCC1 (stereo not given) returned FMDV antiviral -15%, Lassa entry inh -5%[46.1 µM], HCMV inh inconclusive, VACV mCherry inh -11%, MARV entry inh inconclusive and Vaccinia Venus -17%.
For CC(=O)Nc1cccc(C(=O)OCC(=O)NC(=O)C2CCCCC2)c1 the results were VACV mCherry inh -8% and Vaccinia Venus -16%.
For O=S(=O)(c1ccccc1)c1nc(-c2ccco2)oc1Nc1ccccc1 the results were FMDV antiviral 31%, Lassa entry inh inconclusive, HCMV inh -62*, VACV mCherry inh -18%, MARV entry inh 0% and Vaccinia Venus -8%.
`Cc1ccc(Cn2ccn(Cc3ccccc3F)c(=O)c2=O)cc1` gave FMDV antiviral 10%, Lassa entry inh -24%[46.1 µM], HCMV inh -10, VACV mCherry inh 2% and Vaccinia Venus 5%.
For CCCCOC(=O)NC1CCc2cc(OC)c(OC)c(OC)c2-c2ccc(SC)c(=O)cc21 (stereo not given) the results were FMDV antiviral 0%, Lassa entry inh inconclusive, HCMV inh -80*, VACV mCherry inh inactive, MARV entry inh inconclusive and Vaccinia Venus inconclusive.
Nc1c(Cl)nc(-c2ccccc2)nc1Cl was read as FMDV antiviral 22%, HCMV inh -72*, VACV mCherry inh inactive and Vaccinia Venus -6%.
O=S(=O)(NC1CC1)c1ccc(S(=O)(=O)N2CCc3ccccc32)cc1 was read as FMDV antiviral inconclusive, Lassa entry inh -23%, HCMV inh -81*, VACV mCherry inh -24%, MARV entry inh -25% and Vaccinia Venus -21%.
